First the molecules themselves.
T1: RBFOX1 RRM (Homo sapiens, UniProt Q9NWB1 109-208)
T1 sequence: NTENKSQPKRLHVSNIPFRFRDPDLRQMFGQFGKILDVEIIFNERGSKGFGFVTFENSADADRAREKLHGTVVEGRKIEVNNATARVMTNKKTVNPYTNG

B1: CGCCAUA (DNA:RNA)
RNA: GGGAGACCGGAAUUCAGAUUGUCCCGCCAUAUUAAAUCCCGUCGUAGCCACCA
DNA 1: CAATCTGAATTCCGGTCTCCC
DNA 2: TGGTGGCTACGACGGGATT
B2: AUUUUUA (DNA:RNA)
RNA: B1 RNA with C25A, G26U, C27U, C28U, A29U
DNA 1: CAATCTGAATTCCGGTCTCCC
DNA 2: TGGTGGCTACGACGGGATT
B3: UGUUCCG (DNA:RNA)
RNA: B1 RNA with C25U, C27U, C28U, A29C, U30C, A31G
DNA 1: CAATCTGAATTCCGGTCTCCC
DNA 2: TGGTGGCTACGACGGGATT
B4: GCACGAA (DNA:RNA)
RNA: B1 RNA with C25G, G26C, C27A, A29G, U30A
DNA 1: CAATCTGAATTCCGGTCTCCC
DNA 2: TGGTGGCTACGACGGGATT
B5: GCACGUA (DNA:RNA)
RNA: B1 RNA with C25G, G26C, C27A, A29G
DNA 1: CAATCTGAATTCCGGTCTCCC
DNA 2: TGGTGGCTACGACGGGATT
B6: GCACGAU (DNA:RNA)
RNA: B1 RNA with C25G, G26C, C27A, A29G, U30A, A31U
DNA 1: CAATCTGAATTCCGGTCTCCC
DNA 2: TGGTGGCTACGACGGGATT
B7: GCACACG (DNA:RNA)
RNA: B1 RNA with C25G, G26C, C27A, U30C, A31G
DNA 1: CAATCTGAATTCCGGTCTCCC
DNA 2: TGGTGGCTACGACGGGATT
B8: CGCACCG (DNA:RNA)
RNA: B1 RNA with C28A, A29C, U30C, A31G
DNA 1: CAATCTGAATTCCGGTCTCCC
DNA 2: TGGTGGCTACGACGGGATT
B9: GCACGAG (DNA:RNA)
RNA: B1 RNA with C25G, G26C, C27A, A29G, U30A, A31G
DNA 1: CAATCTGAATTCCGGTCTCCC
DNA 2: TGGTGGCTACGACGGGATT
B10: UCGUCCG (DNA:RNA)
RNA: GGGAGACCGGAAUUCAGAUUGUCCUCGUCCGUUAAAUCCCGUCGUAGCCACCA
DNA 1: CAATCTGAATTCCGGTCTCCC
DNA 2: TGGTGGCTACGACGGGATT
B11: UCGCACG (DNA:RNA)
RNA: B10 RNA with U28C, C29A
DNA 1: CAATCTGAATTCCGGTCTCCC
DNA 2: TGGTGGCTACGACGGGATT
B12: GCACGUG (DNA:RNA)
RNA: B1 RNA with C25G, G26C, C27A, A29G, A31G
DNA 1: CAATCTGAATTCCGGTCTCCC
DNA 2: TGGTGGCTACGACGGGATT
B13: ACGCACG (DNA:RNA)
RNA: B10 RNA with U25A, U28C, C29A
DNA 1: CAATCTGAATTCCGGTCTCCC
DNA 2: TGGTGGCTACGACGGGATT
B14: CCGCACG (DNA:RNA)
RNA: B10 RNA with U25C, U28C, C29A
DNA 1: CAATCTGAATTCCGGTCTCCC
DNA 2: TGGTGGCTACGACGGGATT
B15: UCGCACC (DNA:RNA)
RNA: B10 RNA with U28C, C29A, G31C
DNA 1: CAATCTGAATTCCGGTCTCCC
DNA 2: TGGTGGCTACGACGGGATT
B16: UUUCUCU (DNA:RNA)
RNA: B10 RNA with C26U, G27U, U28C, C29U, G31U
DNA 1: CAATCTGAATTCCGGTCTCCC
DNA 2: TGGTGGCTACGACGGGATT
B17: CAUGAAC (DNA:RNA)
RNA: B1 RNA with G26A, C27U, C28G, U30A, A31C
DNA 1: CAATCTGAATTCCGGTCTCCC
DNA 2: TGGTGGCTACGACGGGATT
B18: CGAUGUC (DNA:RNA)
RNA: B1 RNA with C27A, C28U, A29G, A31C
DNA 1: CAATCTGAATTCCGGTCTCCC
DNA 2: TGGTGGCTACGACGGGATT
B19: CGUGGUC (DNA:RNA)
RNA: B1 RNA with C27U, C28G, A29G, A31C
DNA 1: CAATCTGAATTCCGGTCTCCC
DNA 2: TGGTGGCTACGACGGGATT
B20: UCUGCGG (DNA:RNA)
RNA: B10 RNA with G27U, U28G, C30G
DNA 1: CAATCTGAATTCCGGTCTCCC
DNA 2: TGGTGGCTACGACGGGATT
B21: AAAACGU (DNA:RNA)
RNA: B10 RNA with U25A, C26A, G27A, U28A, C30G, G31U
DNA 1: CAATCTGAATTCCGGTCTCCC
DNA 2: TGGTGGCTACGACGGGATT
B22: AGUCCGC (DNA:RNA)
RNA: B1 RNA with C25A, C27U, A29C, U30G, A31C
DNA 1: CAATCTGAATTCCGGTCTCCC
DNA 2: TGGTGGCTACGACGGGATT
B23: GAGACCG (DNA:RNA)
RNA: B10 RNA with U25G, C26A, U28A
DNA 1: CAATCTGAATTCCGGTCTCCC
DNA 2: TGGTGGCTACGACGGGATT
B24: GCGCGAA (DNA:RNA)
RNA: B1 RNA with C25G, G26C, C27G, A29G, U30A
DNA 1: CAATCTGAATTCCGGTCTCCC
DNA 2: TGGTGGCTACGACGGGATT
B25: GAGAAUG (DNA:RNA)
RNA: B1 RNA with C25G, G26A, C27G, C28A, A31G
DNA 1: CAATCTGAATTCCGGTCTCCC
DNA 2: TGGTGGCTACGACGGGATT
B26: GAGAUUG (DNA:RNA)
RNA: B10 RNA with U25G, C26A, U28A, C29U, C30U
DNA 1: CAATCTGAATTCCGGTCTCCC
DNA 2: TGGTGGCTACGACGGGATT
B27: GUGAAUG (DNA:RNA)
RNA: B1 RNA with C25G, G26U, C27G, C28A, A31G
DNA 1: CAATCTGAATTCCGGTCTCCC
DNA 2: TGGTGGCTACGACGGGATT
B28: GGAAAUG (DNA:RNA)
RNA: B1 RNA with C25G, C27A, C28A, A31G
DNA 1: CAATCTGAATTCCGGTCTCCC
DNA 2: TGGTGGCTACGACGGGATT
B29: GCGAAUC (DNA:RNA)
RNA: B1 RNA with C25G, G26C, C27G, C28A, A31C
DNA 1: CAATCTGAATTCCGGTCTCCC
DNA 2: TGGTGGCTACGACGGGATT
B30: GUGAAUC (DNA:RNA)
RNA: B1 RNA with C25G, G26U, C27G, C28A, A31C
DNA 1: CAATCTGAATTCCGGTCTCCC
DNA 2: TGGTGGCTACGACGGGATT
B31: GGGAAUG (DNA:RNA)
RNA: B1 RNA with C25G, C27G, C28A, A31G
DNA 1: CAATCTGAATTCCGGTCTCCC
DNA 2: TGGTGGCTACGACGGGATT
B32: GCGAAUG (DNA:RNA)
RNA: B10 RNA with U25G, U28A, C29A, C30U
DNA 1: CAATCTGAATTCCGGTCTCCC
DNA 2: TGGTGGCTACGACGGGATT
B33: GUUAAUG (DNA:RNA)
RNA: B1 RNA with C25G, G26U, C27U, C28A, A31G
DNA 1: CAATCTGAATTCCGGTCTCCC
DNA 2: TGGTGGCTACGACGGGATT
B34: GUGACCG (DNA:RNA)
RNA: B10 RNA with U25G, C26U, U28A
DNA 1: CAATCTGAATTCCGGTCTCCC
DNA 2: TGGTGGCTACGACGGGATT

Where a chain is given by its changes, count along the chain named. In all, about 16,000 sequences were measured (“ka relative to ugcaugu”: median about 0.0091, highest 2% from about 0.032 on). What follows is part of a selection rich in the highest values, with near analogues and random picks from the rest.

This assay deals with T1, RBFOX1 RRM. Briefly: EMSA; HiTS-Eq, 1 nM pool, 10 min; buffer printed only for the single-RNA assays: 10 mM Tris pH 7.5, 150 mM NaCl, 3.4 mM EDTA, 0.001% NP-40, 30 C. The conditions noted are these: tags: His6 N-terminal (pET28a); label: 5' 32P. The method in brief: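 Purified RbFox RRM (wild type or mutant) was equilibrated for 10 min in 50 µL with 1 nM of a 5′-radiolabelled pool of RNA with 7 randomized nucleotides, its flanks annealed to DNA oligonucleotides, across increasing protein concentrations. Free RNA was separated by 8% native PAGE, excised, reverse-transcribed, PCR-barcoded and sequenced on an Illumina HiSeq 2500. Relative association constants came from read-count changes of each variant against the control reaction, normalised to the cognate motif.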
A general note: In EMSA bound probe runs differently from free probe, usually more slowly.
With B1, the binding signal was 0.00265 KA relative to UGCAUGU.
In the case of B2, the binding signal was 0.00169 KA relative to UGCAUGU.
As to B3, the binding signal was 0.0186 KA relative to UGCAUGU.
With B4, the binding signal is 0.0197 KA relative to UGCAUGU.
Consider B5, for which the binding signal was 0.0281 KA relative to UGCAUGU.
Regarding B6, the binding signal is 0.0227 KA relative to UGCAUGU.
For B7, the binding signal is 0.00843 KA relative to UGCAUGU.
Turning to B8, the binding signal is 0.00744 KA relative to UGCAUGU.
Regarding B9, the binding signal was 0.0362 KA relative to UGCAUGU.
Turning to B10, the binding signal was 0.016 KA relative to UGCAUGU.
Take B11: the binding signal was 0.0586 KA relative to UGCAUGU.
Turning to B12, the binding signal is 0.0821 KA relative to UGCAUGU.
Turning to B13, the binding signal is 0.0314 KA relative to UGCAUGU.
Next, B14: 0.0481 KA relative to UGCAUGU; B15: 0.0108 KA relative to UGCAUGU.
As for B16, the binding signal is 0.0126 KA relative to UGCAUGU.
As for B17, the binding signal was 0.00509 KA relative to UGCAUGU.
For B18, the binding signal is 0.0174 KA relative to UGCAUGU.
For the molecule B19, the binding signal is 0.017 KA relative to UGCAUGU.
As for B20, the binding signal is 0.0178 KA relative to UGCAUGU.
As for B21, the figure is 0.000755 KA relative to UGCAUGU; as for B22, 0.0128 KA relative to UGCAUGU.
For the molecule B23, the binding signal is 0.00974 KA relative to UGCAUGU.
For the molecule B24, the binding signal is 0.0104 KA relative to UGCAUGU.
Next, B25: 0.0321 KA relative to UGCAUGU.
As for B26, the binding signal was 0.019 KA relative to UGCAUGU.
For the molecule B27, the binding signal was 0.0355 KA relative to UGCAUGU.
As for B28, the binding signal was 0.0124 KA relative to UGCAUGU.
Regarding B29, the binding signal is 0.0124 KA relative to UGCAUGU.
On to B30, for which the binding signal was 0.0142 KA relative to UGCAUGU.
Next, B31: 0.0951 KA relative to UGCAUGU; B32: 0.0369 KA relative to UGCAUGU; B33: 0.0118 KA relative to UGCAUGU.
For B34, the binding signal is 0.0167 KA relative to UGCAUGU.

(Values after PMC9911399, “Two distinct binding modes provide the RNA-binding protein RbFox with extraordinary sequence specificity”.)
